Source: PubChem (The Scripps Research Institute Molecular Screening Center)
hgDAF-12 ag: hgDAF-12 agonism, primary luciferase screen | HEK293 GAL4-hgDAF12 UAS-luciferase reporter, agonist luminescence; normalized to butyrate control | activation, % at 6.8 µM | hit rate 1.8% among 370,000;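 active = activation above a cutoff set at the mean of all screened compounds plus 3 SD, cut at about 10% in these data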;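 also: 0% = DMSO wells and 100% = sodium butyrate wells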
hcDAF-12 act: H. contortus DAF-12 activation, primary screen; HEK293 hcDAF-12 lit1-tk-luc reporter, luminescence; 0% DMSO, 100% Δ7-dafachronic acid; activation, % at 6.8 µM; hit rate 1.4% among 370,000; AID 652067;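 active = activation above the mean of all tested compounds plus 3 SD, cut at about 5.5% in these data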;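 also: 100% = response to 3 µM Δ7-dafachronic acid high control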
DAX1 inh-1: inhibits human nuclear receptor DAX1 | HEK293 Gal4-DAX1 luciferase reporter, luminescence | hit rate 0.99% among 340,000 | inhibition, % at 6.75 µM | P51843;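 active = inhibition above the mean over all tested compounds plus 3 SD, cut at about 4.2% in these data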;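 also: 0% = DAX1-transfected cells with DMSO and 100% = empty-vector control cells with DMSO; inhibition shows as a rise in luminescence from relieved DAX1 repression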
Target sequence (P51843 207-470 limits assumed): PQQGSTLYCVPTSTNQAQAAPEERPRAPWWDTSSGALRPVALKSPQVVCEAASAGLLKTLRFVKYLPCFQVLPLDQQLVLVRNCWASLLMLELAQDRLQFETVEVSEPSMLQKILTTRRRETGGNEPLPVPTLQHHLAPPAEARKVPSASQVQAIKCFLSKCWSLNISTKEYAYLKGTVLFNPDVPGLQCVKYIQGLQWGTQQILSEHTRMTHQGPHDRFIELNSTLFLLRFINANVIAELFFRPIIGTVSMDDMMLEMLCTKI
ssDAF12 agonist: activators of S. stercoralis DAF-12 nuclear receptor | HEK293 ssDAF-12/GRIP1 lit1-tk-luc reporter, luminescence; % of 3 µM dafachronic acid response | activation, % at 6.8 µM | hit rate 1% among 370,000;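 active = activation above the mean over all tested compounds plus 3 SD, cut at about 0.9% in these data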;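 also: 0% = DMSO-only wells and 100% = 3 µM delta7-dafachronic acid wells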
DAX1 inh-2: blocks DAX1 repression of SF-1 activated StAR promoter | HEK293T StAR-luciferase reporter, SF-1/DAX-1 repression relief | inhibition, % at 6.8 µM | hit rate 1.1% among 370,000;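 active = inhibition above the mean over all tested compounds plus 3 SD, cut at about 3.6% in these data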;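 also: 0% = DAX-1 cells with DMSO and 100% = cells lacking DAX-1 with DMSO; higher inhibition means more luminescence from relief of DAX-1 repression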
Numbers without * were called inactive; . = not tested or not shown. An excerpt weighted towards active compounds, which were near 4.1% of everything screened.

SMILES	hgDAF-12 ag	hcDAF-12 act	DAX1 inh-1	ssDAF12 agonist	DAX1 inh-2
CC(C)C(C#CC1CC1)N(Cc1ccc2c(c1)OCO2)C(N)=NC(=O)/C=C/c1ccccc1 (stereo unspecified)	-3.1	-2.4	.	-1.4	-0.7
CC1CC1C(=O)Nc1nc2ccc(S(C)(=O)=O)cc2s1 (stereo unspecified)	0.7	-0.7	-1.8	-1.4	-0.3
CCCCCC1C(=O)CCC1CC(=O)OC (stereo unspecified)	2.3	0.2	4.4*	-1.2	-0.5
Cc1[nH]c2ccccc2c1-c1csc(NC(=O)CSCCO)n1	0.0	-0.9	5.5*	-1.0	1.4
COc1ccc(-c2ccc(SC)nn2)cc1	5.2	5.3	-2.8	-0.8	4.4*
CC(C)S(=O)(=O)c1csc(C(=O)Nc2ccc(F)cc2)c1N	8.6	4.1	2.2	1.3*	3.2
Cc1ccc(SCc2ccc(C(=O)Nc3nccs3)o2)cc1	7.2	0.2	1.2	-0.3	1.6
c1ccc2c(c1)Oc1cccc3cccc-2c13	1.2	-0.8	4.3*	-0.8	-0.1
Cc1nnc(CN(C)C(=O)c2cc(COc3ccc(C)c(C)c3)on2)o1	2.7	0.8	1.6	-0.7	0.1
NC(=N\N=Cc1ccco1)/C(N)=N/N=Cc1ccco1	1.3	1.7	3.8	-0.6	0.8
O=C(c1cc(F)ccc1F)N1CCC(Oc2cccnc2)CC1	-1.4	-2.4	.	-1.0	-0.7
CC(=O)N/C(N)=N/c1nc2cc([N+](=O)[O-])ccc2o1	5.3	1.2	4.1	-0.8	-0.2
CCOc1ccc(NC(=O)/C=C/c2ccccc2)c([N+](=O)[O-])c1	5.9	2.1	0.0	-0.2	-0.2
Cc1cc(C)nc(NC(=O)CSc2nn(-c3ccccc3)c(=S)s2)n1	0.2	-1.0	9.1*	-1.1	0.8
Cc1ccc(Cn2cc(/C=N/Nc3ccc([N+](=O)[O-])cn3)c3ccccc32)cc1	6.2	2.5	2.7	-1.3	-0.4
O=C(CSc1nnc(SCc2cccc3ccccc23)s1)N/N=C/c1c[nH]c2ccccc12	1.5	0.9	-0.2	1.4*	-0.2
Fc1ccc(OCc2nc3ccccc3s2)cc1	11.3*	6.2*	1.6	1.1*	2.2
COC(=O)[C@]12C[C@H](CC(=O)N3CCOCC3)C(=O)N(Cc3ccco3)C1=C[C@H](C(C)C)O[C@@H]2C1CC1	1.3	-0.8	.	-0.5	-1.1
COc1c(C(=O)Nc2nccs2)ccc2ccccc12	8.5	4.8	3.4	-0.6	0.8
CC(=O)N1CCN(c2nnc(-c3ccc(C)cc3)c3ccccc23)CC1	-2.3	0.5	0.2	1.1*	-0.6
COCC1CCCN(C(=O)c2cc(COc3ccc(C(C)=O)cc3)on2)C1 (stereo unspecified)	10.3	5.7*	1.1	-0.6	4.2*
CCCCNc1nc2cccnc2s1	4.7	0.1	6.3*	-0.9	0.4
Nc1ccccc1-c1nc2ccccc2[nH]1	11.4*	2.1	2.5	-0.6	4.0*
O=C(Nc1ccc(F)cc1)c1nc[nH]c1C(=O)O	1.6	-0.4	4.3*	-0.7	0.9
COc1ccc(/C=C(\C#N)C(=O)OCC(=O)NC(C)c2ccccc2)cc1 (stereo unspecified)	-0.8	-0.5	-1.7	-0.9	-0.3
SMILES	hgDAF-12 ag	hcDAF-12 act	DAX1 inh-1	ssDAF12 agonist	DAX1 inh-2
S=c1[nH]nc(-c2n[nH]c3c2CCC3)n1N=Cc1c2ccccc2cc2ccccc12	0.2	-1.6	.	-0.9	-0.6
CN(C)c1ccc(/C=C2/NC(=O)NC2=O)cc1	10.8*	2.5	0.7	-1.1	1.0
CC(C)C(=O)Nc1ccc2nn(-c3ccc(F)cc3)nc2c1	.	.	-0.5	.	.
O=C(NCc1cccs1)c1cc(-c2ccccc2)nc2ccccc12	-4.4	-2.2	-1.1	-1.8	-1.4
Cc1cccc(Cn2cc(CN3CC(N(C)CCCOC(=O)c4cc5ccccc5o4)CS3(=O)=O)nn2)c1 (stereo unspecified)	2.1	0.8	.	-0.3	0.6
CCN(Cc1nc2ccccc2n1C)c1ccccc1	6.0	4.4	-0.3	2.1*	0.3
Cc1cccc(-c2ccc3c(c2)C2CC3CCN2Cc2ccc3c(c2)OCO3)c1 (stereo unspecified)	-0.4	-1.2	-0.6	-0.2	4.0*
O=C(NC1CC[C@@]23CCCN2C(=O)CCC[C@H]3C1)c1ccccc1 (stereo partly specified)	-0.1	-1.0	.	-0.8	.
CCCCCCCCN1C(=O)[C@@H](CC(=O)NCc2cccs2)C[C@@]2(C(=O)OC)C1=C[C@H](C(C)C)O[C@@H]2C1CC1	5.1	-0.1	.	-1.2	-0.5
O=C(NCc1ccc(F)cc1)C1CCCN(c2nc3ccccc3o2)C1 (stereo unspecified)	0.2	0.2	.	-1.5	-0.7
O=C(Cn1nnc(-c2ccccc2F)n1)Nc1ccc(F)cc1F	0.4	3.9	.	-1.2	0.4
CCCCNS(=O)(=O)c1ccc(NC(=O)Cc2ccccc2[N+](=O)[O-])cc1	0.5	1.1	-0.5	2.0*	-0.7
COC(=O)[C@@]12C[C@@H](CC(=O)NCCCN3CCCC3=O)C(=O)N(CCc3ccc(OC)c(OC)c3)C1=CCC(C)(C)C2	-3.7	0.6	.	-0.9	3.8*
O=C(Nc1ccc(-c2nc3ncccc3o2)cc1)c1ccco1	10.6*	2.6	0.1	0.2	1.9
CCOC(=O)c1c(Nc2ccc(OC)cc2)n[nH]c1C	8.3	0.7	.	-0.1	4.3*
CC(C)CCN(C)C1CCN(C(=O)Nc2ccccc2)CC1	4.2	0.8	.	-0.6	0.9
N#Cc1c(SCC(=O)Nc2ccccc2)nsc1SCC(=O)Nc1ccccc1	3.1	1.6	2.1	23.3*	0.5
O=S1(=O)c2ccc(Br)cc2OC[C@@H](c2ccccc2)N1Cc1cn(CCC2OCCO2)nn1	-0.1	-1.6	.	-1.3	-2.4
O=C(CC(=O)Nc1ccccc1)Nc1ccccc1	0.7	-0.7	4.3*	-0.5	-0.2
N/C(=N\O)c1ccc(Oc2ccccc2Cl)c([N+](=O)[O-])c1	2.6	-0.9	5.4*	-1.9	-0.8
O=S(=O)(CCNCCc1ccccc1)NCc1ccccc1	-1.3	0.0	0.0	0.1	0.2
COc1ccc2nc(-c3ccc(CN4CCC5(CC4)CNc4ccccc45)cc3)c(-c3ccccc3)nc2c1	4.2	-1.4	.	-1.3	-0.5
CC(C)(C)C(=O)NCCN1C(=O)S/C(=C\c2ccc([N+](=O)[O-])cc2)C1=O	12.1*	-2.0	-1.1	-1.1	-0.7
Cc1ccc(C)c(NC(=O)CSc2nccn2Cc2ccco2)c1	4.5	2.8	1.3	-1.0	-0.7
CC(C)(C)CSc1nnc(-c2cccnc2)n1Cc1ccccc1	0.2	-2.6	.	-1.4	0.0
SMILES	hgDAF-12 ag	hcDAF-12 act	DAX1 inh-1	ssDAF12 agonist	DAX1 inh-2
C/C(C=NNC(=O)CSc1nc2ccccc2n1Cc1ccccc1Cl)=C\c1ccccc1	-0.5	0.2	.	-1.1	0.2
CCOC(=O)[C@]12CCCCC/C=C\1N(CCc1ccc(Cl)cc1)C(=O)[C@H]2CC(=O)N1CCCC1	-2.1	-2.7	.	-1.3	-4.2
COc1ccc(C2c3[nH]c4ccccc4c3C[C@H]3C(=O)N(c4ccccc4C(=O)N4CCC[C@@H]4C(=O)O)C(=O)N23)cc1 (stereo partly specified)	2.2	2.9	-1.1	0.4	0.8
COc1ccc(NC(=O)C(c2ccnc3ccccc23)n2c(=O)c(-c3ccccc3)nc3ccccc32)cc1 (stereo unspecified)	-1.4	5.6*	.	-0.4	-0.6
CC(=O)Oc1ccc(C2=Cc3ccc(OC(C)=O)cc3OC2C)cc1 (stereo unspecified)	-0.1	0.1	-1.3	-1.0	-2.4
Cc1ccc2nc(NCc3ccccc3)[nH]c2c1	10.6*	4.3	1.0	0.1	-0.2
O=C(Nc1ccccc1Oc1ccccc1)c1cc([N+](=O)[O-])ccc1Cl	0.7	-1.5	-1.6	-2.0	-1.7
